The assay relates to Caenorhabditis elegans N2 infected with Nematocida parisii ERTm1. The assay can be described thus: progeny production relative to DMSO uninfected control; higher = more progeny despite microsporidia infection (inhibition of infection with low host toxicity). The note with it: infection time 6 days. A digest of the protocol:
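Values give progeny production relative to spore-free vehicle wells, as a percentage averaged across replicates. For each of three runs per compound and dose, 100 bleach-synchronised wild-type C. elegans L1 larvae per well were grown in 96-well plates with K-medium, E. coli OP50, 15,000 N. parisii spores/μL and compound at 100 μM or 40 μM in 1% DMSO. After 6 days of shaking at 21°C, worms were Rose Bengal-stained, flatbed-scanned and counted with WorMachine.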

Here are results for 15 compounds from the supplement of paper PMC10732440.

The structures appear in SMILES notation. ± gives the standard deviation of the averaged measurements.

On to `CCCC1(C2CC2)c2cc(Cl)ccc2NC(=O)N1C` (stereo not given), for which the progeny production (40 µM) stood at 2.32 ± 0.043% and the progeny production (100 µM) was found to be 11.3 ± 3.5%.
Consider `CC(C)n1cnc2c(NCc3ccccc3)nc(NCc3ccccc3)nc21`, for which the progeny production is, setting by setting: (40 µM) 7.59 ± 5.2%; (100 µM) 12.1 ± 7.2%.
The matching figures for `COc1cccc(N2CCN(C3=Nc4c(F)cccc4[C@H](CC(=O)O)N3c3cc(C(F)(F)F)ccc3OC)CC2)c1`: 6.01 ± 2.9% and 14.7 ± 7.5%.
The matching figures for `CCc1cc(O)c(Oc2ccc(C(N)=O)cc2F)cc1F`: 3.13 ± 2.7% and 8.3 ± 5.3%.
The like results for `Cc1[nH]c2ccccc2c1CCNCc1ccc(/C=C/C(=O)NO)cc1` were, in that order, 6.83 ± 2.5% and 9.79 ± 7.8%.
In the case of `N[C@@H]1CN(c2c(F)cc3c(=O)c(C(=O)O)cn([C@@H]4C[C@@H]4F)c3c2Cl)CC12CC2`, the progeny production is 9.37 ± 3.9% (40 µM) and 13.4 ± 6.8% (100 µM).
Consider `COc1ccc(CNC(=O)C2CCN([C@H](C)c3cccc4ccccc34)CC2)cc1`, for which the progeny production by setting is: (40 µM) 4.66 ± 2.1%; (100 µM) 15.7 ± 6.6%.
In the case of `CC(C)Oc1ccc(-c2nc(-c3cccc4c3CC[C@@H]4NCCO)no2)cc1C#N`, the progeny production runs as follows: (40 µM) 3.24 ± 0.4%; (100 µM) 4.7 ± 2.8%.
The matching figures for `O=S(=O)(NCB(O)O)c1cc2c(Cl)ccc(Cl)c2s1`: 4.07 ± 0.53% and 15.8 ± 20%.
The matching figures for `Clc1cccc(-c2nnc(-c3ccccc3)o2)c1`: 1.33 ± 1.1% and 4.24 ± 2.4%.
The matching figures for `NC(=O)c1ccccc1NC(=O)c1ccc(C(=O)Nc2ccccc2C(N)=O)cc1`: 8.47 ± 2.6% and 11.6 ± 6.2%.
As to `CN1CCN(Cc2ccc(-c3cnc4[nH]cc(-c5ccc6[nH]ccc6c5)c4c3)cc2)CC1`, the progeny production runs as follows: (40 µM) 9.2 ± 4.8%; (100 µM) 14.6 ± 5.6%.
The matching figures for `Nc1nc(=O)[nH]cc1F`: 5.01 ± 1.2% and 23.7 ± 7.4%.
The matching figures for `CCNC(=O)Nc1cn2c(-c3ncc(CC)cn3)cc(-c3cccnc3)cc2n1`: 3.09 ± 1.5% and 6.08 ± 4.7%.
The like results for `Cn1cncc1[C@@](N)(c1ccc(Cl)cc1)c1ccc2c(c1)c(-c1cccc(Cl)c1)cc(=O)n2C` were, in that order, 2.71 ± 0.38% and 8.73 ± 2.4%.
